In publication PMC11006913 one finds binding signal data, which are given here for eight sequences.

Common to all, as to experiment: PBM; 200 nM protein, PBS
Holding throughout (details): dsDNA, one strand shown

The target in assay [1] is CRX (Homo sapiens, UniProt O43186 26-111).
The target in assay [2] is T1, SIX6 (Homo sapiens, UniProt O95475 114-200, L167I).
T1 sequence: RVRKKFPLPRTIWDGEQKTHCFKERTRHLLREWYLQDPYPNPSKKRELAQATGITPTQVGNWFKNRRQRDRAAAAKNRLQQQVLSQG

For assay [3], the target named is T2, SIX6 (Homo sapiens, UniProt O95475 114-200, L143V).
T2 sequence: T1 sequence with L30V, I54L

Assay [4] has as its target T3, SIX6 (Homo sapiens, UniProt O95475 114-200, H141N).
T3 sequence: T1 sequence with H28N, I54L

The target of assay [5] is T4, SIX6 (Homo sapiens, UniProt O95475 114-200, T165P).
T4 sequence: T1 sequence with T52P, I54L

For assay [6], the target named is T5, SIX6 (Homo sapiens, UniProt O95475 114-200, L167M).
T5 sequence: T1 sequence with I54M

In assay [7] the target is T6, SIX6 (Homo sapiens, UniProt O95475 114-200, L143M).
T6 sequence: T1 sequence with L30M, I54L

In assay [8] the target is T7, SIX6 (Homo sapiens, UniProt O95475 114-200, T165G).
T7 sequence: T1 sequence with T52G, I54L

For assay [9], the target named is T8, SIX6 (Homo sapiens, UniProt O95475 114-200, T139Q).
T8 sequence: T1 sequence with T26Q, I54L

The target in assay [10] is CRX (Homo sapiens, UniProt O43186 26-111, E42D).
The target in assay [11] is T9, SIX6 (Homo sapiens, UniProt O95475 114-200, T165A).
T9 sequence: T1 sequence with T52A, I54L

Assay [12] addresses T10, SIX6 (Homo sapiens, UniProt O95475 114-200, L167V).
T10 sequence: T1 sequence with I54V

Assay [13] has as its target T11, SIX6 (Homo sapiens, UniProt O95475 114-200).
T11 sequence: T1 sequence with I54L

Assay [14] deals with T12, SIX6 (Homo sapiens, UniProt O95475 114-200, T165I).
T12 sequence: T1 sequence with T52I, I54L

Assay [15] deals with CRX (Homo sapiens, UniProt O43186 26-111, R41L).
Assay [16] addresses T13, VENTX (Homo sapiens, UniProt O95231 78-163, R121Q).
T13 sequence: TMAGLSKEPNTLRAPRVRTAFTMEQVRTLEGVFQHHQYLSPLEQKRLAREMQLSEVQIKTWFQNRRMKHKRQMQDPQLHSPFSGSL

The target of assay [17] is T14, VENTX (Homo sapiens, UniProt O95231 78-163, Y115F).
T14 sequence: T13 sequence with Y38F, Q44R

The target in assay [18] is PITX2 (Homo sapiens, UniProt Q99697 72-157).
Assay [19] concerns the target HOXC9 (Homo sapiens, UniProt P31274 178-260, K195R).
Assay [20] has as its target HOXC9 (Homo sapiens, UniProt P31274 178-260).
The target of assay [21] is HOXC9 (Homo sapiens, UniProt P31274 178-260, R193K).
The target in assay [22] is HOXB9 (Homo sapiens, UniProt P17482 171-250, T197M).
Assay [23] addresses HOXA4 (Homo sapiens, UniProt Q00056 201-287, W262R).
Assay [24] deals with T15, SIX6 (Homo sapiens, UniProt O95475 114-200, L143I).
T15 sequence: T1 sequence with L30I, I54L

The target in assay [25] is HOXA4 (Homo sapiens, UniProt Q00056 201-287, R217L).
Assay [26] has as its target HOXB9 (Homo sapiens, UniProt P17482 171-250).
The target in assay [27] is HOXA4 (Homo sapiens, UniProt Q00056 201-287).
The target in assay [28] is HOXB9 (Homo sapiens, UniProt P17482 171-250, R186Q).
The target in assay [29] is HOXA4 (Homo sapiens, UniProt Q00056 201-287, W262F).
In assay [30] the target is HOXA7 (Homo sapiens, UniProt P31268 116-202).
Assay [31] concerns the target HOXA7 (Homo sapiens, UniProt P31268 116-202, W177C).
Assay [32] concerns the target T16, NKX2-4 (Homo sapiens, UniProt Q9H2Z4 175-261, P217L).
T16 sequence: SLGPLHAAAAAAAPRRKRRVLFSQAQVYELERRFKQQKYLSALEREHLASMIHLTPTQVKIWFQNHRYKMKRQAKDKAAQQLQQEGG

Assay [33] addresses HOXC10 (Homo sapiens, UniProt Q9NYD6 254-340).
The target in assay [34] is T17, NKX2-4 (Homo sapiens, UniProt Q9H2Z4 175-261).
T17 sequence: T16 sequence with L43P

The target of assay [35] is HOXA2 (Homo sapiens, UniProt O43364 129-215, R185T).
Assay [36] has as its target HOXA2 (Homo sapiens, UniProt O43364 129-215, R185K).
In assay [37] the target is HOXC10 (Homo sapiens, UniProt Q9NYD6 254-340, K271E).
For assay [38], the target named is T18, NKX2-4 (Homo sapiens, UniProt Q9H2Z4 175-261, R246Q).
T18 sequence: T16 sequence with L43P, R72Q

In assay [39] the target is HOXA2 (Homo sapiens, UniProt O43364 129-215, Y150S).
For assay [40], the target named is NKX3-2 (Homo sapiens, UniProt P78367 192-278, P234S).
Assay [41] deals with HOXA2 (Homo sapiens, UniProt O43364 129-215).
Assay [42] has as its target NKX3-2 (Homo sapiens, UniProt P78367 192-278).

Positions count from the first letter of the chain named.

CRX (Homo sapiens, UniProt O43186 26-111, E42D), sequence (O43186 26-111 E42D): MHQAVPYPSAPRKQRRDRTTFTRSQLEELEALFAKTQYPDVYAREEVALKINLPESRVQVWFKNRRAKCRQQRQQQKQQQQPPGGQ
CRX (Homo sapiens, UniProt O43186 26-111, R41L), sequence (O43186 26-111 R41L): as the sequence (O43186 26-111 E42D) above, with R16L, D17E counted along it
CRX (Homo sapiens, UniProt O43186 26-111), sequence (O43186 26-111): as the sequence (O43186 26-111 E42D) above, with D17E counted along it
HOXA2 (Homo sapiens, UniProt O43364 129-215, R185K), sequence (O43364 129-215 R185K): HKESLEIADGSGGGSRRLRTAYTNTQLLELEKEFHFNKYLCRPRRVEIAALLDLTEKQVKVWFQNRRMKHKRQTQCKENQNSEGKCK
HOXC9 (Homo sapiens, UniProt P31274 178-260), sequence (P31274 178-260): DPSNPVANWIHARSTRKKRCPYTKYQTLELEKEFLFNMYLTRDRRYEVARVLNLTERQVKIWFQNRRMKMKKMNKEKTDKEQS
HOXA7 (Homo sapiens, UniProt P31268 116-202), sequence (P31268 116-202): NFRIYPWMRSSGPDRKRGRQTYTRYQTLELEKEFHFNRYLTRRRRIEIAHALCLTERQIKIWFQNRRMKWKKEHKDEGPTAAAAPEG
HOXA4 (Homo sapiens, UniProt Q00056 201-287), sequence (Q00056 201-287): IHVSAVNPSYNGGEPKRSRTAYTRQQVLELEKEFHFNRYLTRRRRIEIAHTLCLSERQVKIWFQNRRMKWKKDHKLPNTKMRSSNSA
HOXA7 (Homo sapiens, UniProt P31268 116-202, W177C), sequence (P31268 116-202 W177C): as the sequence (P31268 116-202) above, with W62C counted along it
HOXC9 (Homo sapiens, UniProt P31274 178-260, K195R), sequence (P31274 178-260 K195R): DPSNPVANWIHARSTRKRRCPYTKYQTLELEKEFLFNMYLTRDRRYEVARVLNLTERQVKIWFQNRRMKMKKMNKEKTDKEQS
HOXB9 (Homo sapiens, UniProt P17482 171-250), sequence (P17482 171-250): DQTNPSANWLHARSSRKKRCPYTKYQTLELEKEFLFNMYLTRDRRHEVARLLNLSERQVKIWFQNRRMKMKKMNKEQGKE
HOXA2 (Homo sapiens, UniProt O43364 129-215, Y150S), sequence (O43364 129-215 Y150S): as the sequence (O43364 129-215 R185K) above, with Y22S, K57R counted along it
NKX3-2 (Homo sapiens, UniProt P78367 192-278, P234S), sequence (P78367 192-278 P234S): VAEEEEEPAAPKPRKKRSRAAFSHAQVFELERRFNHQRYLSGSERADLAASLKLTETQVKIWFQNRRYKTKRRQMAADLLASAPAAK
HOXA2 (Homo sapiens, UniProt O43364 129-215), sequence (O43364 129-215): as the sequence (O43364 129-215 R185K) above, with K57R counted along it
HOXB9 (Homo sapiens, UniProt P17482 171-250, T197M), sequence (P17482 171-250 T197M): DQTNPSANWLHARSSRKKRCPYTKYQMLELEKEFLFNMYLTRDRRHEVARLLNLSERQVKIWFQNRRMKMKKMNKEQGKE
HOXA2 (Homo sapiens, UniProt O43364 129-215, R185T), sequence (O43364 129-215 R185T): as the sequence (O43364 129-215 R185K) above, with K57T counted along it
HOXA4 (Homo sapiens, UniProt Q00056 201-287, W262R), sequence (Q00056 201-287 W262R): as the sequence (Q00056 201-287) above, with W62R counted along it
HOXB9 (Homo sapiens, UniProt P17482 171-250, R186Q), sequence (P17482 171-250 R186Q): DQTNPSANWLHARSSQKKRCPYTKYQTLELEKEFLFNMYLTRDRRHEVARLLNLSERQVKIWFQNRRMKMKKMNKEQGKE
HOXA4 (Homo sapiens, UniProt Q00056 201-287, W262F), sequence (Q00056 201-287 W262F): as the sequence (Q00056 201-287) above, with W62F counted along it
NKX3-2 (Homo sapiens, UniProt P78367 192-278), sequence (P78367 192-278): as the sequence (P78367 192-278 P234S) above, with S43P counted along it
HOXC10 (Homo sapiens, UniProt Q9NYD6 254-340), sequence (Q9NYD6 254-340): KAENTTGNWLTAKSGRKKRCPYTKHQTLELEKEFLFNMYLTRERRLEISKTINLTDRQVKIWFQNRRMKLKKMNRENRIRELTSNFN
HOXC9 (Homo sapiens, UniProt P31274 178-260, R193K), sequence (P31274 178-260 R193K): as the sequence (P31274 178-260) above, with R16K counted along it
HOXA4 (Homo sapiens, UniProt Q00056 201-287, R217L), sequence (Q00056 201-287 R217L): as the sequence (Q00056 201-287) above, with R17L counted along it
HOXC10 (Homo sapiens, UniProt Q9NYD6 254-340, K271E), sequence (Q9NYD6 254-340 K271E): as the sequence (Q9NYD6 254-340) above, with K18E counted along it

As to AGACTATC, the binding signal in assay [1] is 9.61 upbm affinity estimate (log intensity, higher = more binding, comparable within an allelic series); in [2], 10.2 upbm affinity estimate (log intensity, higher = more binding, comparable within an allelic series); in [3] it was 9.83 upbm affinity estimate (log intensity, higher = more binding, comparable within an allelic series); in assay [4], 10.2 upbm affinity estimate (log intensity, higher = more binding, comparable within an allelic series); in [5], 9.59 upbm affinity estimate (log intensity, higher = more binding, comparable within an allelic series); in assay [6] it was 9.99 upbm affinity estimate (log intensity, higher = more binding, comparable within an allelic series). Moreover, the binding signal in assay [7] was 10.2 upbm affinity estimate (log intensity, higher = more binding, comparable within an allelic series); in [8], 10.2 upbm affinity estimate (log intensity, higher = more binding, comparable within an allelic series); in [9], 10.4 upbm affinity estimate (log intensity, higher = more binding, comparable within an allelic series); in assay [10] it was 9.51 upbm affinity estimate (log intensity, higher = more binding, comparable within an allelic series); in [11], 10.1 upbm affinity estimate (log intensity, higher = more binding, comparable within an allelic series); in [12], 10 upbm affinity estimate (log intensity, higher = more binding, comparable within an allelic series). The binding signal is 10.2 upbm affinity estimate (log intensity, higher = more binding, comparable within an allelic series) in assay [13]; 10.1 upbm affinity estimate (log intensity, higher = more binding, comparable within an allelic series) in [14]; 9.45 upbm affinity estimate (log intensity, higher = more binding, comparable within an allelic series) in assay [15].

For the sequence CAGATTAA, the binding signal in assay [1] is 13.1 upbm affinity estimate (log intensity, higher = more binding, comparable within an allelic series); in [16] it was 10.7 upbm affinity estimate (log intensity, higher = more binding, comparable within an allelic series); in assay [17], 10.7 upbm affinity estimate (log intensity, higher = more binding, comparable within an allelic series); in assay [10], 13.1 upbm affinity estimate (log intensity, higher = more binding, comparable within an allelic series); in assay [18], 12.5 upbm affinity estimate (log intensity, higher = more binding, comparable within an allelic series).

Turning to ATAATCTG, the binding signal in assay [1] was 13 upbm affinity estimate (log intensity, higher = more binding, comparable within an allelic series); in assay [16], 9.97 upbm affinity estimate (log intensity, higher = more binding, comparable within an allelic series); in [17], 10.1 upbm affinity estimate (log intensity, higher = more binding, comparable within an allelic series); in assay [10] it was 13 upbm affinity estimate (log intensity, higher = more binding, comparable within an allelic series); in [15], 13 upbm affinity estimate (log intensity, higher = more binding, comparable within an allelic series).

On to ATTATCTC, for which the binding signal is 11.7 upbm affinity estimate (log intensity, higher = more binding, comparable within an allelic series) in [1]; 11.4 upbm affinity estimate (log intensity, higher = more binding, comparable within an allelic series) in assay [19]; 11.5 upbm affinity estimate (log intensity, higher = more binding, comparable within an allelic series) in assay [10]; 11.4 upbm affinity estimate (log intensity, higher = more binding, comparable within an allelic series) in assay [20]; 11.4 upbm affinity estimate (log intensity, higher = more binding, comparable within an allelic series) in [21]; 11.5 upbm affinity estimate (log intensity, higher = more binding, comparable within an allelic series) in [15].

Regarding CACGCCCC, the binding signal is 8.24 upbm affinity estimate (log intensity, higher = more binding, comparable within an allelic series) in assay [1]; 8.49 upbm affinity estimate (log intensity, higher = more binding, comparable within an allelic series) in assay [22]; 9.05 upbm affinity estimate (log intensity, higher = more binding, comparable within an allelic series) in assay [2]; 9.84 upbm affinity estimate (log intensity, higher = more binding, comparable within an allelic series) in [23]; 8.92 upbm affinity estimate (log intensity, higher = more binding, comparable within an allelic series) in assay [3]; 9.05 upbm affinity estimate (log intensity, higher = more binding, comparable within an allelic series) in [4]. For the same sequence, the binding signal in [5] is 8.95 upbm affinity estimate (log intensity, higher = more binding, comparable within an allelic series); in assay [6], 8.99 upbm affinity estimate (log intensity, higher = more binding, comparable within an allelic series); in assay [7], 9.02 upbm affinity estimate (log intensity, higher = more binding, comparable within an allelic series); in assay [24], 8.94 upbm affinity estimate (log intensity, higher = more binding, comparable within an allelic series); in [8] it was 9.18 upbm affinity estimate (log intensity, higher = more binding, comparable within an allelic series); in [25] it was 9.86 upbm affinity estimate (log intensity, higher = more binding, comparable within an allelic series). The binding signal in assay [26] was 8.48 upbm affinity estimate (log intensity, higher = more binding, comparable within an allelic series); in [9], 9.14 upbm affinity estimate (log intensity, higher = more binding, comparable within an allelic series); in [10], 8.24 upbm affinity estimate (log intensity, higher = more binding, comparable within an allelic series); in assay [11], 9.17 upbm affinity estimate (log intensity, higher = more binding, comparable within an allelic series); in [27], 9.74 upbm affinity estimate (log intensity, higher = more binding, comparable within an allelic series); in assay [12] it was 8.99 upbm affinity estimate (log intensity, higher = more binding, comparable within an allelic series). In addition, the binding signal was 9.08 upbm affinity estimate (log intensity, higher = more binding, comparable within an allelic series) in assay [13]; 9.05 upbm affinity estimate (log intensity, higher = more binding, comparable within an allelic series) in assay [14]; 8.47 upbm affinity estimate (log intensity, higher = more binding, comparable within an allelic series) in [28]; 8.33 upbm affinity estimate (log intensity, higher = more binding, comparable within an allelic series) in assay [15]; 9.99 upbm affinity estimate (log intensity, higher = more binding, comparable within an allelic series) in assay [29].

For the sequence TGCGATAA, the binding signal is 10.9 upbm affinity estimate (log intensity, higher = more binding, comparable within an allelic series) in assay [1]; 9.91 upbm affinity estimate (log intensity, higher = more binding, comparable within an allelic series) in assay [30]; 10.5 upbm affinity estimate (log intensity, higher = more binding, comparable within an allelic series) in assay [10]; 8.8 upbm affinity estimate (log intensity, higher = more binding, comparable within an allelic series) in [31]; 10.4 upbm affinity estimate (log intensity, higher = more binding, comparable within an allelic series) in [15].

Regarding GCCCGGGC, the binding signal was 8.05 upbm affinity estimate (log intensity, higher = more binding, comparable within an allelic series) in assay [1]; 8.34 upbm affinity estimate (log intensity, higher = more binding, comparable within an allelic series) in assay [32]; 9.84 upbm affinity estimate (log intensity, higher = more binding, comparable within an allelic series) in assay [33]; 8.35 upbm affinity estimate (log intensity, higher = more binding, comparable within an allelic series) in assay [34]; 6.98 upbm affinity estimate (log intensity, higher = more binding, comparable within an allelic series) in assay [35]; 8.04 upbm affinity estimate (log intensity, higher = more binding, comparable within an allelic series) in assay [10]. In addition, the binding signal in assay [18] is 8.05 upbm affinity estimate (log intensity, higher = more binding, comparable within an allelic series); in assay [36], 9.77 upbm affinity estimate (log intensity, higher = more binding, comparable within an allelic series); in assay [37] it was 10.1 upbm affinity estimate (log intensity, higher = more binding, comparable within an allelic series); in [38] it was 8.33 upbm affinity estimate (log intensity, higher = more binding, comparable within an allelic series); in [39] it was 10.4 upbm affinity estimate (log intensity, higher = more binding, comparable within an allelic series); in assay [40], 9.95 upbm affinity estimate (log intensity, higher = more binding, comparable within an allelic series). For the same sequence, the binding signal was 8.04 upbm affinity estimate (log intensity, higher = more binding, comparable within an allelic series) in assay [15]; 7.45 upbm affinity estimate (log intensity, higher = more binding, comparable within an allelic series) in [41]; 9.83 upbm affinity estimate (log intensity, higher = more binding, comparable within an allelic series) in assay [42].

As to AGATTAGC, the binding signal in assay [1] is 13 upbm affinity estimate (log intensity, higher = more binding, comparable within an allelic series); in assay [16] it was 10.5 upbm affinity estimate (log intensity, higher = more binding, comparable within an allelic series); in assay [17], 10.4 upbm affinity estimate (log intensity, higher = more binding, comparable within an allelic series); in assay [10], 13.1 upbm affinity estimate (log intensity, higher = more binding, comparable within an allelic series); in [18] it was 12.5 upbm affinity estimate (log intensity, higher = more binding, comparable within an allelic series); in [15], 12.7 upbm affinity estimate (log intensity, higher = more binding, comparable within an allelic series).
